Results on 7 molecules are retold here after PubChem BioAssay (Tox21).

The nature of assay [1]: qHTS assay to identify small molecule antagonists of the androgen receptor (AR) signaling pathway using the MDA cell line in the presence of 0.5 nM R1881 - cell viability counter screen (AID 1259242). Further: nearly all actives have a fitted effect of over 45% in size. Further: potency means the concentration at half of the fitted maximal effect. The procedure, abridged: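 MDA-kb2 cells (MMTV-luciferase, AR/GR responsive) were treated with compounds plus 0.5 nM R1881 (final) for 16 hr at 37C, 0% CO2. Viability was then read in the same wells as live-cell protease fluorescence (CellTiter-Fluor, 30 min).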

Assay [2] concerns the target Androgen receptor (Homo sapiens) (UniProt P10275). Put plainly: qHTS assay to identify small molecule antagonists of the androgen receptor (AR) signaling pathway using the MDA cell line in the presence of 0.5 nM R1881 (AID 1259243). Further: nearly all actives have a fitted effect of over 50% in size. Further: potency means the concentration at half of the fitted maximal effect. In outline: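 MDA-kb2 cells (MMTV-luciferase, responsive to AR and GR) at 3,000/well, rested 5 h at 37C, 0% CO2, then given compounds plus 0.5 nM R1881 (final) for 16 hr. Luciferase read with ONE-Glo after 30 min at room temperature.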
Background: Quantitative high-throughput screening tests each substance at several concentrations.

The nature of assay [3]: qHTS assay to identify small molecule phospholipidosis (PLD) inducers (AID 1259344; active means well fitted curve in the direction sought with a large enough effect; an effect the other way counts as inactive or inconclusive; further: potency means the concentration at half of the fitted maximal effect). In outline:
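HepG2 cells, 900/well, treated with compound plus LipidTOX Red for 24 h at 37 C; amiodarone positive and DMSO negative controls. Fixed with paraformaldehyde/Hoechst, then high-content imaging scored LipidTOX pit count and integrated intensity per well and per cell.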

Assay [4] in a line: qHTS assay to identify small molecule HDAC inhibitors (AID 1259364). Further: top concentration of the series differs between compounds; nearly all actives have a fitted effect of over 45% in size. In outline:
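Wild-type HCT-116 cells, plated overnight at 37 C, exposed to compounds 2 hr at 37 C; luminogenic HDAC-Glo substrate then added 30 min at room temperature. Luminescence reports relative endogenous class I/II HDAC activity.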

Assay [5] can be described thus: qHTS assay to identify small molecule agonists of the sonic hedgehog signaling (Shh) pathway - cell viability counter screen (AID 1259366). Further: nearly all actives have a fitted effect of over 50% in size. The procedure, abridged:
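Same-well cytotoxicity read. Gli1-Luc reporter 3T3 cells; compounds 24hr, 37C/5% CO2; CellTiter-Fluor fluorescence.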

A short description of assay [6]: qHTS assay to identify small molecule agonists of the sonic hedgehog signaling (Shh) pathway (AID 1259368; calls by dose curve;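 further: NIH/3T3-derived 3T3Gli1-Luc cells carrying a stable Gli1-driven firefly luciferase reporter; series mostly up to about 92 µM; nearly all actives have a fitted effect of over 15% in size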). The procedure, abridged: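 NIH/3T3-derived 3T3Gli1-Luc cells with stably integrated Gli1-driven firefly luciferase, 2,000 cells/well, compounds added after 4 hr. Incubated 24 hr at 37C, 5% CO2; luminescence read after 30 min with luciferase reagent at room temperature.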

Assay [7] can be described thus: qHTS assay to identify small molecule antagonists of the sonic hedgehog signaling (Shh) pathway (AID 1259369; calls by dose curve; further: nearly all actives have a fitted effect of over 45% in size; further: potency means the concentration at half of the fitted maximal effect). The procedure, abridged: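 NIH/3T3-derived Gli1-Luc reporter cells plated 4 h, dosed with compound, then stimulated with conditioned medium for 24 h at 37 C. Firefly luciferase luminescence read after 30 min with detection reagent at room temperature.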
The target in assay [8] is Estrogen receptor beta (Homo sapiens) (UniProt Q92731). Put plainly: qHTS assay to identify small molecule antagonists of the estrogen receptor beta (ER-beta) signaling pathway (AID 1259378; active means well fitted inhibition curve with a large enough effect in the signal ratio in the repeat runs, not every such curve was filed as active; the % refers to the signal ratio). In outline: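 ER-beta-UAS-bla HEK293T cells in 2% charcoal-stripped FBS medium treated with compound plus 1nM final 17-beta-estradiol for 16 hr at 37C. Beta-lactamase reporter read by FRET substrate fluorescence after 2 hours at room temperature.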
Sequence of Estrogen receptor beta (Homo sapiens) (Q92731 whole entry, looked up): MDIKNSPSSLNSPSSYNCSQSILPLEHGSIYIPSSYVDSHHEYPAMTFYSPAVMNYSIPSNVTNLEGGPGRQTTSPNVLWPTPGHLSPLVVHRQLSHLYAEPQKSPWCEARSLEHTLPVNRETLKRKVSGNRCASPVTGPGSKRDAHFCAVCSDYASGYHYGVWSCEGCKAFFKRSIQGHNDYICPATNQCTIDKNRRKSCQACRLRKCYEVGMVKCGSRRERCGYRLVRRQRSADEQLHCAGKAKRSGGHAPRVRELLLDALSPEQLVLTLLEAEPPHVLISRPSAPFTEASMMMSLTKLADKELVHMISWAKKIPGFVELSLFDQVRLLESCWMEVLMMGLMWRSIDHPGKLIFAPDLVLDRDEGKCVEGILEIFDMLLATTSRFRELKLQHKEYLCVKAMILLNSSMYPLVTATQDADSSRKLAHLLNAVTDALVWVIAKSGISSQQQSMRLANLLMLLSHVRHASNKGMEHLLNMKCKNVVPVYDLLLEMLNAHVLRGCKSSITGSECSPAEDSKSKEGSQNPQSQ

A short description of assay [9]: qHTS assay to identify small molecule agonists of the androgen receptor (AR) signaling pathway in the presence of an antagonist - cell viability counter screen (AID 1259379). Further: nearly all actives have a fitted effect of over 25% in size. Further: potency means the concentration at half of the fitted maximal effect.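 On activity change, negative = cytotoxicity: MDA-kb2 human breast cancer cells carrying an MMTV luciferase reporter; series mostly up to about 92 µM.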 In outline:
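MDA-kb2 cells (MMTV-luciferase, AR/GR), 3,000/well, 5 h attachment, then 3.0 µM nilutamide (final) and compounds at 15 concentrations. Viability by CellTiter-Fluor fluorescence after 16 h at 37 °C, 0% CO2, in the reporter wells.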

Assay [10] in a line: qHTS assay to identify small molecule agonists of the estrogen receptor beta (ER-beta) signaling pathway - cell viability counter screen (AID 1259380). Further: nearly all actives have a fitted effect of over 30% in size. Further: potency means the concentration at half of the fitted maximal effect. In outline: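 ER-beta-UAS-bla HEK293T cells in medium with 2% charcoal-stripped FBS, pre-incubated 6 hr, then treated 16 hr at 37C. Cytotoxicity read in the same wells by CellTiter-Glo luminescence after 30 min at room temperature.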

Assay [11] has as its target Androgen receptor (Homo sapiens) (UniProt P10275). Description: qHTS assay to identify small molecule agonists of the androgen receptor (AR) signaling pathway in the presence of an antagonist (AID 1259381; calls by dose curve; further: nearly all actives have a fitted effect of over 15% in size; further: potency means the concentration at half of the fitted maximal effect). In outline:
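MDA-kb2 cells carrying MMTV-luciferase (AR/GR responsive), 3,000 cells/well, co-treated with 3.0 uM nilutamide final. Compounds at 15 concentrations, 16 hr at 37C without CO2. Luciferase luminescence read after 30 min with ONE-Glo.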

A short description of assay [12]: qHTS assay to identify small molecule antagonists of the estrogen receptor beta (ER-beta) signaling pathway - cell viability counter screen (AID 1259382). Further: nearly all actives have a fitted effect of over 55% in size. Further: potency means the concentration at half of the fitted maximal effect. On activity change, negative = cytotoxicity: series mostly up to about 92 µM. The procedure, abridged: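 ER-beta-UAS-bla HEK293T cells in 2% charcoal-stripped FBS medium, treated with compound plus 1 nM 17-beta-estradiol for 16 h at 37C. Viability read by CellTiter-Glo luminescence after 30 min at room temperature in the same wells.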

Assay [13] in a line: qHTS assay to identify small molecule agonists or antagonists of the thyroid stimulating hormone receptor (TSHR) signaling pathway - wild type cell line counter screen (AID 1259384; calls by dose curve). The procedure, abridged:
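Wild-type Hek293 cells, 800/well, 18 h at 37C, then compound with Ro20-1724 for 30 min RT. cAMP by HTRF (cAMP-d2/anti-cAMP cryptate), 1 h RT, fluorescence read. 15 concentrations, triplicates.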

Assay [14] has as its target Thyrotropin receptor (Homo sapiens) (UniProt P16473). Put plainly: qHTS assay to identify small molecule antagonists of the thyroid stimulating hormone receptor (TSHR) signaling pathway (AID 1259385; calls by dose curve; further: nearly all actives have a fitted effect of over 20% in size). In outline:
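TSHR-HEK293 cells (800/well) plated 18 h, then compounds with Ro20-1724 and TSH at 1.5 ng/mL final, 30 min at room temperature. cAMP quantified by HTRF (cAMP-d2/anti-cAMP-cryptate, 1 h); 15 concentrations in triplicate.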

A short description of assay [15]: qHTS assay to identify small molecule agonists of the estrogen receptor alpha (ER-alpha) signaling pathway in the presence of an antagonist - cell viability counter screen (AID 1259386).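 Further: series mostly up to about 92 µM; cells exposed to compounds for 22 h at 37 °C before the viability read; nearly all actives have a fitted effect of over 30% in size.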 In outline: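 Cell viability in VM7Luc4E2 cells (endogenous full-length ER-alpha) measured by CellTiter-Fluor fluorescence in the same wells as the luciferase screen. Cells pre-cultured 5 days in charcoal-stripped serum, then treated 22 h with compounds at 15 concentrations plus 10.0nM ICI-182,780.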

A short description of assay [16]: qHTS assay to identify small molecule HDAC inhibitors - cell viability counter screen (AID 1259365). Further: series mostly up to about 92 µM; nearly all actives have a fitted effect of over 50% in size. The procedure, abridged:
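After overnight seeding at 1,500 cells per well, wild-type HCT-116 cultures took up compounds in DMSO for 2hr at 37 C. Viable cell content came from luminescence with CellTiter-Glo.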

Assay [17] can be described thus: qHTS assay to identify small molecule antagonists of the sonic hedgehog signaling (Shh) pathway - cell viability counter screen (AID 1259367). Further: nearly all actives have a fitted effect of over 55% in size. In outline:
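NIH/3T3-derived Gli1-Luc reporter cells, 2,000/well, plated 4 hr before compound addition, then stimulated with conditioned medium for 24 hr at 37C. Viability measured in the same wells by CellTiter-Fluor fluorescence, reagent added at 23 hr for 1 hr.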

For assay [18], the target named is Estrogen receptor (Homo sapiens) (UniProt P03372). Put plainly: qHTS assay to identify small molecule antagonists of the estrogen receptor alpha (ER-alpha) signaling pathway using the BG1 cell line in the presence of 0.1 nM 17-beta-estradiol (AID 1259244). Further: nearly all actives have a fitted effect of over 50% in size. In outline:
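VM7Luc4E2 cells (endogenous full-length ER-alpha, 4×ERE-luciferase), kept 5 days in phenol red-free, charcoal-stripped FBS medium; 4,000 cells/well. Compounds added with 0.1 nM (final) 17beta-estradiol, 22 hr at 37C; luminescence read with ONE-Glo after 30 min.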

Assay [19] has as its target Estrogen receptor beta (Homo sapiens) (UniProt Q92731). Put plainly: qHTS assay to identify small molecule agonists of the estrogen receptor beta (ER-beta) signaling pathway (AID 1259377; active means well fitted activation curve with a large enough effect in the signal ratio in the repeat runs, not every such curve was filed as active; the % refers to the signal ratio). The procedure, abridged:
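Read-out: beta-lactamase FRET fluorescence. Cell line: ER-beta-UAS-bla HEK293T in 2% charcoal-stripped FBS. Exposure: 16 hr at 37C. Substrate step: 2 h at room temperature.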

The target in assay [20] is Estrogen receptor (Homo sapiens) (UniProt P03372). Put plainly: qHTS assay to identify small molecule agonists of the estrogen receptor alpha (ER-alpha) signaling pathway in the presence of an antagonist (AID 1259383; calls by dose curve; further: top concentration of the series differs between compounds; nearly all actives have a fitted effect of over 15% in size). The procedure, abridged:
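VM7Luc4E2 cells express endogenous full-length ER-alpha with an ERE-luciferase reporter and were hormone-deprived for 5 days. Compounds at 15 concentrations were added with 10.0nM ICI-182,780 for 22hr at 37C. Luminescence was read with ONE-Glo.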

Structures are written as SMILES. Where “and” joins values, the source holds several entries; their conditions need not be identical. Equal values may be shown once. A number with no mark means an inactive call. Results filed as inconclusive are left out. Calls of active or inactive are those of the source. Unless noted, the call rests on the fitted dose curve; in most records, active means well fitted curve in the direction sought with a large enough effect in the repeat runs; inconclusive means weak or mixed curves; inactive means no such curve, though single readings can be large; an effect the other way counts as inactive or inconclusive.
On the % scale 0 is the no-effect control and ±100 the full control effect.

Sequence of Estrogen receptor (Homo sapiens) (P03372 whole entry, looked up): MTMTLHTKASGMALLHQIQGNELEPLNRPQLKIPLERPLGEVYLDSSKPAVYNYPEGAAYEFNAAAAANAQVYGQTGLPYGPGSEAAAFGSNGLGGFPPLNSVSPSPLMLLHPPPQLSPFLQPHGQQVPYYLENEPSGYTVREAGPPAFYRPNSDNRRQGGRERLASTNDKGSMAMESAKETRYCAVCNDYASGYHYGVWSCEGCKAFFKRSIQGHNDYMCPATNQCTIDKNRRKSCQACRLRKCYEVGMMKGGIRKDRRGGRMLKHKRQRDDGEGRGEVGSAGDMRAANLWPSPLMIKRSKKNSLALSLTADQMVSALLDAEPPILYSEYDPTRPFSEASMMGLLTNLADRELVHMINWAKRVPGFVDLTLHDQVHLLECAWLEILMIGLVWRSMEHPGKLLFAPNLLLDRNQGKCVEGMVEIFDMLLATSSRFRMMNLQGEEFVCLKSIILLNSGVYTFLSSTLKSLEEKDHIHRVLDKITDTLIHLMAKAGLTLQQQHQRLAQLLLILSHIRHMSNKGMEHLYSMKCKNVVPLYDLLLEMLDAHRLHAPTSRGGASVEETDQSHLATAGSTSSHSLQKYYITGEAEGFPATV
Sequence of Androgen receptor (Homo sapiens) (P10275 whole entry, looked up): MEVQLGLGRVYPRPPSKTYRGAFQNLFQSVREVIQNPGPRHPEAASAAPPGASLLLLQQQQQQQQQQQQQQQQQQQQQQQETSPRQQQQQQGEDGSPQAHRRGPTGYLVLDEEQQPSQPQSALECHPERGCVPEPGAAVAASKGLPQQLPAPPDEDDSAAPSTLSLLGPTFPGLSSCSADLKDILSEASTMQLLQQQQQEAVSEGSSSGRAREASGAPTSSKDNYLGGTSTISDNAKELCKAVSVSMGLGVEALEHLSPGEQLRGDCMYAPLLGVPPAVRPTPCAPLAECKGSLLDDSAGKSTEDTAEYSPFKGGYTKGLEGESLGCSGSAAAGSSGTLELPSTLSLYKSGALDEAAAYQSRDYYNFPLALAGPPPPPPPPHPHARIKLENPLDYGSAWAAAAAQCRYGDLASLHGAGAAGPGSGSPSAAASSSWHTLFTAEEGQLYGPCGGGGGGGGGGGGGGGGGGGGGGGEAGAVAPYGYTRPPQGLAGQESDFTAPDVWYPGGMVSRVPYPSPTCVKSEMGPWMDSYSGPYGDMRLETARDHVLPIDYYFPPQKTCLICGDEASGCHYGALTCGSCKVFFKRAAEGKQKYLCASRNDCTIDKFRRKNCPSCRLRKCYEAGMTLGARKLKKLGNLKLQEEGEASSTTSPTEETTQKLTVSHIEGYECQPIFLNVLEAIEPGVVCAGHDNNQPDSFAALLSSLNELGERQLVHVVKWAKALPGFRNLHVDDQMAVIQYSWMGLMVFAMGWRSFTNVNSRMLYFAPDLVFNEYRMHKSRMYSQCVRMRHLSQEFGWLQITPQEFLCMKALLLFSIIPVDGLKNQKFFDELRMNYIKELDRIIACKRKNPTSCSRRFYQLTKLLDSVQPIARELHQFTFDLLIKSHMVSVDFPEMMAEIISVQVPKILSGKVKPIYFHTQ
Sequence of Thyrotropin receptor (Homo sapiens) (P16473 whole entry, looked up): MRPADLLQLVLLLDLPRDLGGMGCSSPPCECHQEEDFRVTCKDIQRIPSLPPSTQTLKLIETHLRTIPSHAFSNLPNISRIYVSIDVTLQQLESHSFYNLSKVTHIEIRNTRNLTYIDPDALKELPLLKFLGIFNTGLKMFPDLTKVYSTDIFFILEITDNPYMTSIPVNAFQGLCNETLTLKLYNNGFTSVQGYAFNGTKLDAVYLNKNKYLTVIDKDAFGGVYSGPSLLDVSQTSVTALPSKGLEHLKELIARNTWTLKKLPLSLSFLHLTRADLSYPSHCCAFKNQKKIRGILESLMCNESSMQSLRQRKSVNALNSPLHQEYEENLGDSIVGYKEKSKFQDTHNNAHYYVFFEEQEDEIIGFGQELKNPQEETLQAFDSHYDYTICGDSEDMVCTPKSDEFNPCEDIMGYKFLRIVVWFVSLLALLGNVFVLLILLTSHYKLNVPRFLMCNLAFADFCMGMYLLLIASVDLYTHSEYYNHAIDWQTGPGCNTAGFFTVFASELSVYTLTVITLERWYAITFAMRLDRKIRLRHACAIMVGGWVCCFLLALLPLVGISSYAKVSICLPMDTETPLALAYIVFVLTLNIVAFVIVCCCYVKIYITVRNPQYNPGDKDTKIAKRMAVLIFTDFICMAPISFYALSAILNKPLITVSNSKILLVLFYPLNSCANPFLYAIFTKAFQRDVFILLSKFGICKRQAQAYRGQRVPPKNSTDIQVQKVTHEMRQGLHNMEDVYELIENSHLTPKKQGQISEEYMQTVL

For `N[C@@H](CSSC[C@H](N)C(=O)O)C(=O)O`, the viability change, negative = cytotoxic in assay [1] was -1.71% [at 0.349 µM]; in assay [5], 13.4% [at 0.349 µM]. In addition, the activity, negative = inhibition is 4.74% [at 0.349 µM] in [2] and 28.3% [at 0.349 µM] in assay [8]. Also, the Potency result in assay [3] was “inactive”. The activity change, negative = inhibition in [4] was -1.21% [at 0.349 µM]; in assay [14], 0.59% [at 0.349 µM]. Besides, the activity change in [6] is -0.169% [at 0.349 µM, stronger effect = higher value]. The Potency in assay [7] was 0.335 µM (active). In addition, the activity change, negative = cytotoxicity was 0.823% [at 0.35 µM] in [9], 3.32% [at 0.349 µM] in assay [10], -5.72% [at 0.349 µM] in assay [12] and 7.62% [at 0.349 µM] in assay [15]. Moreover, the activation in assay [11] was -0.591% [at 0.349 µM]. Besides, the cAMP activity change in assay [13] was -6.57% [at 0.349 µM].
On to `O=C1OC(OC(=O)c2cccnc2Nc2cccc(C(F)(F)F)c2)c2ccccc21` (centres undefined), for which the Potency entry in assay [1], in assay [2], in assay [3], in [4], in assay [16] and in [5] was “inactive” in each case. The Potency entry in [17], in assay [6], in assay [9], in [11] and in assay [14] was “inactive” each time. In addition, the call in [13] was inactive.
With `C[C@H]1O[C@@H](O[C@H]2[C@@H](O)C[C@H](O[C@H]3[C@@H](O)C[C@H](O[C@H]4CC[C@@]5(C)[C@H](CC[C@@H]6[C@@H]5C[C@@H](O)[C@]5(C)[C@@H](C7=CC(=O)OC7)CC[C@]65O)C4)O[C@@H]3C)O[C@@H]2C)C[C@H](O)[C@@H]1O`, the Potency result in assay [1], in assay [2], in [4], in assay [16], in assay [5] and in assay [17] was “inactive” throughout. The Potency result in assay [6], in [9] and in assay [15] was “inactive” each time. Also, the Potency in [3] was 11.2 µM (active); in assay [10], 86.4 nM (active) and 95.8 nM (active); in assay [11], 0.172 µM (active); in assay [12], 61.2 nM (active) and 76.1 nM (active).
Take `CCN(CC)CCSC(=O)C(c1ccccc1)c1ccccc1`: the Potency entry in assay [1], in assay [18], in assay [3], in assay [4], in assay [16] and in [5] was “inactive” each time. Besides, the Potency result in assay [6], in assay [19], in assay [8], in [9], in assay [12] and in assay [20] was “inactive” throughout. In addition, the Potency result in assay [14] and in assay [15] was “inactive” in each case. For the same molecule, the Potency is 23.7 µM (active) in [7] and 29.8 µM (active) in [10]. In addition, the molecule was classed as inactive in assay [13].
As for `CC1(C)COCN1`, the Potency entry in assay [1], in assay [2], in assay [4], in assay [16], in assay [5] and in assay [17] was “inactive” throughout. Moreover, the Potency entry in assay [6], in assay [9], in [10], in assay [11], in assay [12] and in [14] was “inactive” each time. Moreover, the Potency result in assay [15] is “inactive”. Further, the molecule was called inactive in [13].
Take `CCCCCCCCCCCCN(CCO)CCO`: the Potency in assay [1] is 60.9 µM (active); in assay [2], 48.4 µM (active); in [7] it was 21.6 µM (active); in assay [9], 60.9 µM (active); in assay [10] it was 60.9 µM (active); in assay [12], 60.9 µM (active). Besides, the Potency result in [4], in assay [16], in assay [6], in assay [11], in assay [20] and in assay [14] was “inactive” throughout. Further, the Potency result in [15] is “inactive”. Besides, in assay [13], the result was inactive.
For the molecule `CCN1CCN(c2cc(-c3ccc(F)cc3)c3c(n2)CCCCCC3)CC1`, the viability change, negative = cytotoxic in assay [1] is 1.73% [at 19 µM]; in [5] it was -8.82% [at 19 µM]; in assay [17], -5.57% [at 19 µM]. Moreover, the activity, negative = inhibition in [2] is -22% [at 19 µM]. Besides, in [3], the PLD induction is 12.7% [at 7.66 µM]. Also, the activity change, negative = inhibition in assay [4] is 1.74% [at 19 µM]; in [7], 15.3% [at 19 µM]. The activity change, negative = cytotoxicity is -2.01% [at 19 µM] in assay [16], -1.28% [at 19 µM] in [9], -0.898% [at 19 µM] in [12] and -2.28% [at 19 µM] in assay [15]. Moreover, the activity change in assay [6] was -0.431% [at 18.9 µM, stronger effect = higher value]. The activation in assay [11] was -0.375% [at 19 µM]. Further, in assay [13], the cAMP activity change is 2.43% [at 18.9 µM].
